Experimental findings from article PMC4552634, “A New Set of Chemical Starting Points with Plasmodium falciparum Transmission-Blocking Potential for Antimalarial Drug Discovery” (PLoS ONE, 2015) are described below.

The campaign covered roughly 13,000 compounds. About 3,200 (25%) showed an effect of 50% or more. Some of the results follow.

This experiment relates to P. falciparum stage V gametocytes. Set-up: BacTiter-Glo ATP luminescence viability of purified stage V gametocytes in 384-well plates, per cent inhibition versus DMSO. To be noted: 48 h, 5 µM; inhibitor.
By % Inhibition is commonly meant the change of the read-out against control, counted positive when it falls. For the compound `Cc1ccc(NC(=S)N2CCCN(CCCCCNC(=O)/C=C/c3ccc(Cl)c(Cl)c3)CC2)cc1Cl` [TCMDC-135895], the “% Inhibition” value is reported as -0.4693%. Under `O=C(NCCCCCN1CCC(c2c[nH]c3ccccc23)CC1)Nc1cccc(C(F)(F)F)c1` [TCMDC-139217] stands -48%; under `Cc1cccc(Nc2nc(N)c3ccccc3n2)c1.Cl` [TCMDC-123639], -2.53%; under `CCc1nc2nc(C)cc(Nc3ccc4c(c3)OCCO4)n2n1` [TCMDC-125299], -0.3909%. Take `O=C(c1ccc(Cl)cc1Cl)N1CCCC(C(F)(F)F)C1` (stereo not drawn) [TCMDC-123721]: the “% Inhibition” value came to 22.72%. In the case of `COc1ccc(Nc2nc(NC3CCCC3)cc(-c3ccc(OC)cc3)n2)cc1` [TCMDC-133468], the “% Inhibition” value worked out at -75.14%. As for `CN(C)[C@@H]1C(=O)C(C(N)=O)=C(O)[C@@]2(O)C(=O)C3=C(O)c4c(O)ccc(C#Cc5ccccn5)c4C[C@H]3C[C@@H]12` [TCMDC-138642], the “% Inhibition” value was 7.454%.

As to `C[C@@H](CC1CCCCC1)NCc1cccc(NS(=O)(=O)c2ccc(O)c(-c3ccno3)c2)c1` [TCMDC-141485], the “% Inhibition” value is reported as 41.65%. Regarding `Clc1cc2c(Nc3ccc(Oc4ccccc4)cc3)ccnc2cc1-c1ccc(CNCCN2CCOCC2)o1` [TCMDC-138464], the “% Inhibition” value is 21.03%.

Turning to `COc1cc(CCNCC(O)c2ccc([N+](=O)[O-])c(OCc3ccccc3)c2)cc(OC)c1OC` (stereo not drawn) [TCMDC-132008], the “% Inhibition” value is on record as 19.76%.

Take `Cc1cc(NC2CCCC2)nc(Nc2ccccc2C)n1` [TCMDC-133473]: the “% Inhibition” value is recorded as -0.2818%.

On to `Cc1cc(Nc2nc(Nc3cccc(Cl)c3)nc3ccccc23)n[nH]1` [TCMDC-134695], for which the “% Inhibition” value turned out to be 12.71%. Under `O=c1ccc2ccc(F)c3c2n1CC3CN1CCC(NCc2cccc(-c3cccs3)c2)CC1` (stereo not drawn) [TCMDC-134415] stands 19.28%. Under `O=C(NCC1COc2ccccc2O1)c1cnc2c(c1)nc(-c1cnc(-c3ccccc3)[nH]1)n2CCSCc1c(F)cccc1Cl` (stereo not drawn) [TCMDC-139692] stands 12.96%; under `CC(C)C[C@H](Nc1ccc(C#N)c2ccccc12)C(=O)N[C@@H]1CCCc2ccccc21` [TCMDC-136088], 59.15%; under `COc1ccc(CNCc2ccccc2)cc1-c1ccc(S(=O)(=O)NCCN2CCCC2)cc1` [TCMDC-132247], 102%.

On to `CCCCNC(=O)c1cc(CNC2CCCCC2)ccc1-c1cccc(CNCc2ccc(-c3ccccc3)cc2)c1` [TCMDC-139614], for which the “% Inhibition” value was 92.13%.

Turning to `NC1CCN(Cc2cccc(-c3csc(-c4nc5ccccc5[nH]4)c3)c2)C1` (stereo not drawn) [TCMDC-133876], the “% Inhibition” value was 10.66%. With `O=C(CSc1nc2ccccc2c(=O)n1CC1CCCO1)Nc1cc(C(F)(F)F)ccc1Cl` (stereo not drawn) [TCMDC-123732], the “% Inhibition” value turned out to be -97.98%. On to `COc1ccc(S(=O)(=O)NC2CCN(CCNC(=O)Nc3cc(C)nc4ccccc34)C2)cc1` (stereo not drawn) [TCMDC-136141], for which the “% Inhibition” value is -35.07%.

On to `Cc1cccc(C(=O)NC(NC(=S)Nc2cc(Cl)ccc2Cl)C(Cl)(Cl)Cl)c1` (stereo not drawn) [TCMDC-124254], for which the “% Inhibition” value came to -20.87%. Under `ON=C1CCc2cc(-c3cc(-c4ccc(OC5CCNCC5)cc4)oc3-c3ccncc3)ccc21` [TCMDC-141381] stands 91.63%; under `CN1CC=C(c2c[nH]c3ccc(Sc4ccccc4)cc23)CC1` [TCMDC-138969], 5.413%; under `CC1(C)CCC(=Cc2ccc(Cl)cc2)CC1(O)Cn1ccnc1` (stereo not drawn) [TCMDC-125222], 20.04%.

In the case of `COc1ccc2nc(-c3ccc(C(=O)NCCCN4CCN(c5cc(Cl)ccc5OC)CC4)cc3OC)[nH]c2c1` [TCMDC-140025], the “% Inhibition” value is recorded as -24.14%.

As to `Cc1noc(C)c1S(=O)(=O)N(C)Cc1ccc(-c2ccc(Cl)cc2)o1` [TCMDC-125303], the “% Inhibition” value was determined as -57.93%. `Cc1ccc2[nH]c(-c3ccc(C(=O)NC4CCN(Cc5ccccc5)CC4)cc3)nc2c1C` [TCMDC-140449]: the “% Inhibition” value was 4.358%. Under `CCc1cccc(C)c1-n1nc(-c2cc(C(C)(C)C)oc2C)cc1N` [TCMDC-134028] stands 9.67%; under `O=C(NC1CCCCC1)N(Cc1cccc(-c2ccc(CNCc3ccc4c(c3)OCO4)cc2)c1)C1CCN(Cc2ccccc2)CC1` [TCMDC-140632], 106.9%. The result for `Cc1ccc2c(=O)c3cc(C)ccc3[nH]c2c1` [TCMDC-138194] reads 58.3%; that for `COc1ccc(NC(=O)NC2CCN(c3ccnc4cc(Cl)ccc34)C2)cc1` (stereo not drawn) [TCMDC-133647], -25.5%; that for `Cc1[nH]c(C)c(-c2ccc(CCc3ccc(F)cc3F)cc2)c(=O)c1Cl` [TCMDC-135462], 72.17%. Under `CC(=NN=C(N)N)c1ccc2c(ccc3ccccc32)c1` [TCMDC-137669] stands 96.96%; under `NC1CCN(Cc2cccc(-c3ccc(-c4nc5ccc(F)cc5[nH]4)cc3)c2)C1` (stereo not drawn) [TCMDC-133853], 40.4%; under `O=C(O)C(F)(F)F.c1cc(CNCC2CCCO2)cc(-c2ccc(-c3nc4ccccc4[nH]3)s2)c1` (stereo not drawn) [TCMDC-133107], -4.99%. For `Cc1ccc(C(NC(=O)Cc2ccccc2)c2ccc3cccnc3c2O)cc1` (stereo not drawn) [TCMDC-125551], the “% Inhibition” value came out at 6.84%. Under `O=C(/C=C/c1ccc(Cl)c(Cl)c1)NCC[C@@H]1C[C@H]1CCN1CCC(c2c[nH]c3ccccc23)CC1` [TCMDC-139466] stands 86.41%; under `COc1cc2c(cc1C(F)(F)F)N(C(=O)Nc1cc(F)cc(-c3cncnc3)c1)CC2` [TCMDC-139039], -11.26%. On to `CC(=O)CC(=O)N1CCN(c2ccccc2)CC1` [TCMDC-125502], for which the “% Inhibition” value was -5.255%. The result for `N#Cc1ccc(-c2ccc(C(=O)NCCCCN3CCC(c4cn(CCCO)c5ccccc45)CC3)cc2)cc1` [TCMDC-138837] reads -51.57%; that for `O=C(NC1CC1)c1ccc(N2CCC(c3ccccc3)CC2)nc1` [TCMDC-134590], 17.19%. The result for `CN(C)c1cccc2c1nc(-c1ccco1)n2CCNCc1ccccc1` [TCMDC-133484] reads 72.16%. Take `N=C(N)Nc1ccc(Cc2ccc(NC(=N)N)cc2)cc1` [TCMDC-137917]: the “% Inhibition” value was -14.93%. Under `CCn1c(-c2nc(-c3ccnc(N4CCN(C)CC4)c3)cnc2N)nc2cc(S(C)(=O)=O)ccc21` [TCMDC-134155] stands 31.49%. Turning to `COc1ccc(C=CC(=O)Nc2ccc(N3CCCC3)cc2)cc1` [TCMDC-125750], the “% Inhibition” value is -68.82%. Regarding `CCOC(=O)c1cc(C(=O)NCCCCN2CCC(c3ccc(CC)cc3OCC)CC2)ccc1-c1ccc(C(F)(F)F)cc1` [TCMDC-138755], the “% Inhibition” value is given as 83.47%. Consider `CN(C)c1ccnc2ccc(NC(=O)Nc3ccnc4ccccc34)cc12` [TCMDC-139749], for which the “% Inhibition” value is 70.09%. Regarding `CC(C)(CNC(=O)C1CCN(CC2CCCCC2)CC1)c1nc(-c2ccc(Cl)c(O)c2)c(-c2ccncc2)[nH]1` [TCMDC-141147], the “% Inhibition” value stood at -93.22%.

Regarding `CNCCCn1c(N(C)C)nc2cc(-n3cnc4cc(-c5ccc(Cl)cc5)sc4c3=O)ccc21` [TCMDC-138914], the “% Inhibition” value is reported as 43.83%. Take `O=C(CCCC(=O)Nc1ccc(C2=NCCN2)cc1)Nc1ccc(C2=NCCN2)cc1` [TCMDC-138427]: the “% Inhibition” value was -1.956%. Consider `CC(C)c1ccc(OCC(O)CN(C)C(C)C(O)c2ccccc2)c(Br)c1` (stereo not drawn) [TCMDC-141995], for which the “% Inhibition” value was 3.955%. Under `CCOc1cc(C)ccc1C1CCN(CCCCNC(=O)c2ccc(-c3ccc(Cl)cn3)cc2)CC1` [TCMDC-138562] stands -60.76%; under `OC(CNCc1cccc(Oc2ccc(Cl)cc2)c1)c1cccc(C(F)(F)F)c1` (stereo not drawn) [TCMDC-140301], -22.32%. Consider `CC(Cc1ccc(CNC(=O)NCc2ccc(CC(C)NCCc3cccc(Cl)c3)cc2)cc1)NCCc1cccc(Cl)c1` (stereo not drawn) [TCMDC-139648], for which the “% Inhibition” value worked out at 111.4%. The result for `CCOc1ccc2ccccc2c1C(=O)Nc1cc(C)nn1-c1nc(C)cc(=O)[nH]1` [TCMDC-124946] reads -19.22%; that for `CN1CCN(CC(=O)Nc2ccc(-c3ccc(-c4nc5ccccc5[nH]4)s3)cc2)CC1` [TCMDC-136971], -13.63%; that for `CC(C)(C)c1ccc(CN2CCC(CNC(=O)c3cc(-c4cccc(C(F)(F)F)c4)cs3)C2)cc1` (stereo not drawn) [TCMDC-134442], 107%. The result for `Cc1cc(NC(=O)Nc2ccc(C#N)cc2)c2ccccc2n1` [TCMDC-138956] reads 16.86%. For the compound `Cc1cc(-c2cccc(CNCc3ccccc3)c2)ccc1S(=O)(=O)NCCN1CCCC1` [TCMDC-132382], the “% Inhibition” value is reported as 4%. The result for `CCCCCOc1ccc(C=NNc2nc(-c3ccccc3)cc(=O)[nH]2)cc1` [TCMDC-124237] reads 29.87%. Under `Clc1cc(Cl)c2cc(CNCCCNc3ccc4ccccc4n3)[nH]c2c1` [TCMDC-140495] stands 95.02%; under `CC1CN(c2ncc(-c3ccc(CNC4Cc5ccccc5C4)cc3)cn2)CC(C)N1` (stereo not drawn) [TCMDC-133769], 77.63%; under `Cc1c(Cc2ccc(F)cc2)c(Cl)nc2nc(N)nc(N)c12` [TCMDC-137680], -6.829%. Under `CNC(=O)c1cnc(Nc2ccc(OCC(O)CN(C)C)cc2)nc1Nc1cccc(OC(C)C)c1` (stereo not drawn) [TCMDC-141389] stands 97.53%; under `O=[N+]([O-])c1cccc(CNC2CCN(Cc3ccc4ccccc4c3)CC2)c1` [TCMDC-141202], 96.08%. Take `FC(F)(F)COc1ccc2ccccc2c1CNCCCCCCNCc1c(OCC(F)(F)F)ccc2ccccc12` [TCMDC-137816]: the “% Inhibition” value was determined as 113.4%.

On to `CN1CCC(NCc2ccc(-c3ccc(Cl)cc3)cc2)CC1` [TCMDC-141355], for which the “% Inhibition” value was determined as 54.41%. In the case of `COc1c(C2CCN(CCCCNC(=O)c3ccc(-c4ccc(Cl)cc4)c(OCCN(C)C)c3)CC2)ccc2c1CCCC2` [TCMDC-134371], the “% Inhibition” value was found to be 101.9%. Under `COc1ccccc1CCNC(=O)c1cc(Br)cc(N2CCN(c3ccncc3)CC2)c1` [TCMDC-135148] stands -33.58%; under `Cc1cc(NC2CCCC2)nc(Nc2ccc(F)cc2)n1` [TCMDC-133472], 46.74%. Under `O=C(Nc1cccc(OC2CCN(Cc3ccccc3)CC2)c1)Nc1cccc([N+](=O)[O-])c1` [TCMDC-139544] stands -4.381%; under `Cc1cnc(Nc2cccc(CCN3CCOCC3)c2)nc1NC(C)C` [TCMDC-133533], 57.17%.
